CCHF vOTU inh: blocks the CCHF virus ovarian tumor domain protease | CCHFV vOTU protease, Pep-AMC fluorescence | inhibition, % at 11.5 µM | 0.55% of 370,000 active; note: 0% = vehicle wells with enzyme and 100% = no enzyme wells
FBA Mtb inh: inhibits M. tuberculosis FBA enzyme | inhibition, % at 1 µM | purified M. tuberculosis FBA, fluorescence read-out | AID 588726 | 2.3% of 360,000 active; in the data active = inhibition above about 27%;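 note: 0% = vehicle and 100% = reference inhibitor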
Target sequence (P9WQA3 whole entry, looked up): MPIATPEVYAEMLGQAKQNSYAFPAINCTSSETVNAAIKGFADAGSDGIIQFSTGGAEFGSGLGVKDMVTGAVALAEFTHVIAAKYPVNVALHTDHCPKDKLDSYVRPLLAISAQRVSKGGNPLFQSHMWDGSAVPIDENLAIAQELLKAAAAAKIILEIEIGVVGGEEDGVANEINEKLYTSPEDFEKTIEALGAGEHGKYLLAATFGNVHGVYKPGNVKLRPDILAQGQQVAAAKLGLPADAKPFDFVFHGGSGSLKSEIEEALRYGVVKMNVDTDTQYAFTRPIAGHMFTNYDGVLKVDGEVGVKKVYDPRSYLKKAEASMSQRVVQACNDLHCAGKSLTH
Vc quorum ag: induces V. cholerae light production without autoinducers; V. cholerae BH1578 lux reporter, luminescence, 6 h; activation, % at 18.7 µM; 0.16% of 350,000 active; AID 588436; in the data active = activation mostly above about 9.7%, no sharp cut-off
GDH-TPI counter-1: GDH-TPI coupled enzyme inhibition counter-screen | AID 588335 | GDH-TPI coupled enzyme counterscreen, NADH absorbance | 1.2% of 360,000 active | inhibition, % at 4.8 µM;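 note: 0% = DMSO wells and 100% = wells lacking the enzyme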
Mtb FBA confirm: confirmation of M. tuberculosis fructose-bisphosphate aldolase inhibitors | inhibition, % at 1 µM | shares compounds with FBA Mtb inh | 78% of 5,600 active | purified M. tuberculosis FBA, fluorescence read-out; in the data active = inhibition above about 27%;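 note: 0% = vehicle wells and 100% = reference inhibitor wells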
GDH-TPI counter-2: inhibits GDH-TPI coupling enzymes, flagging Mtb FBA hits; shares compounds with FBA Mtb inh; GDH-TPI coupled enzyme counterscreen, fluorescence; inhibition, % at 1 µM; 81% of 5,600 active; in the data active = inhibition above about 10%
GDH-TPI dose: counter-screen for M. tuberculosis FBA inhibitors: GDH-TPI dose response | shares compounds with FBA Mtb inh | 79% of 170 active | AID 652145 | IC50, µM | GDH-TPI coupled enzyme assay, fluorescence, artifact counterscreen; call rule not given here
Active calls of the source: *; i = inactive; nt = no result shown; + = active, no number. Hits are enriched below; roughly 3.9% of the tested compounds scored in any of these assays. Cut-off read from the data, not from the text of the source, unless noted: active = inhibition above about 30%; inactive = the rest.

SMILES | CCHF vOTU inh | FBA Mtb inh | Vc quorum ag | GDH-TPI counter-1 | Mtb FBA confirm | GDH-TPI counter-2 | others
Cc1onc(-c2ccccc2)c1C(=O)Nc1nnc(-c2ccncc2)s1 | 4 | 46* | -1 | 57* | 67* | 55*
CCOC(=O)c1ccc2nc(C)c3c(c2c1)OC(C)C3 (stereo not drawn) | -31 | 38* | -1 | -1 | 175* | 130*
N#Cc1nc(-c2ccco2)oc1NCCCn1ccnc1 | -18 | 60* | 0 | 2 | 121* | 93*
Cc1c(OC(C)C(=O)NCCN2CCOCC2)ccc2c3c(c(=O)oc12)CCC3 (stereo not drawn) | -5 | 25 | -6 | -1 | nt | nt
CN(C)CCCN1C(=O)C(O)=C(C(=O)c2cc3ccccc3o2)C1c1ccccn1 (stereo not drawn) | 9 | 0 | i | 22 | nt | nt
COc1cc(/C=N/n2nnnc2N)ccc1OC(C)C | 1 | 8 | i | 23 | nt | nt
CNS(=O)(=O)c1ccc2c3c(cccc13)C(=O)N2 | -114 | 56* | i | 17 | 17 | 4 | GDH-TPI dose=2.9*
COc1ccc(-c2nc3nc(C)cc(C)n3n2)cc1 | 15 | 57* | 0 | -11 | 49* | 38*
CN(C)c1ccc(-c2nnc(-c3cccs3)o2)cc1 | -12 | 21 | 0 | 21 | nt | nt
Cc1c(CC(=O)NCCC(C)C)c(=O)oc2cc3c(cc12)CCC(C)(C)O3 | -27 | 42* | 1 | 6 | 90* | 71*
CC(C)(C)c1ccc(-c2nc(C#N)c(NCc3ccncc3)o2)cc1 | -5 | 20 | 0 | 15 | nt | nt
CCOc1cc(-c2cc(-c3ccc(N)cc3)nc(N)c2C#N)ccc1O | -2 | 29* | 3 | 29 | 52* | 45*
Cc1ccccc1C=Nc1ccccc1C(N)=O | -91 | 50* | 1 | 8 | 71* | 57*
Cc1cccc(OCc2nnc(SCC(=O)NC3CCCC3)n2C)c1 | -3 | 2 | -1 | -2 | nt | nt
Cc1cc(=O)n2[nH]nnc2n1 | -14 | 9 | 0 | -3 | nt | nt
CCOP(=O)(OCC)c1nc(-c2ccc(F)cc2)oc1NCc1ccccc1 | 1 | 77* | 0 | 3 | 46* | 29*
CC(C)(C)c1ccc(O)c(N=Cc2c(O)ccc3ccccc23)c1 | 19 | -6 | 0 | 6 | nt | nt
Nc1c(C(=O)NC2CCCC2)c2nc3ccccc3nc2n1CC1CCCO1 (stereo not drawn) | -27 | 47* | 1 | 20 | + | +
Cn1ccc2c(-c3cccc4ccccc34)cc3c(c21)C1CCC3O1 (stereo not drawn) | -14 | 58* | nt | nt | 60* | 42*
Nc1ncc(-c2ccc(F)cc2)nc1N1CCN(CCO)CC1 | -64 | 47* | -1 | 16 | 123* | 89*
Cc1ccc(CN2CCSc3ccc(C(=O)NCc4cccnc4)cc32)cc1 | -59 | 69* | -1 | -1 | 26 | 23*
CCOc1ccc(NC(=O)C2CCCN(S(=O)(=O)c3ccc4[nH]c(=O)ccc4c3)C2)cc1 (stereo not drawn) | -7 | -4 | i | 8 | nt | nt
Fc1ccc(-c2cc(C(F)(F)F)n3ncnc3n2)cc1 | -16 | 85* | -1 | 10 | 130* | 129*
CC(Oc1ccccc1)C(=O)NCc1cccnc1 (stereo not drawn) | 5 | 3 | 0 | 10 | nt | nt
N#Cc1nc(-c2ccco2)oc1N1CCc2ccccc2C1 | -13 | 46* | 0 | 23 | 52* | 39*
SMILES | CCHF vOTU inh | FBA Mtb inh | Vc quorum ag | GDH-TPI counter-1 | Mtb FBA confirm | GDH-TPI counter-2 | others
COCCCNC(=O)Cn1nnc(-c2ccccc2NC(=O)c2ccc(F)cc2)n1 | -8 | 1 | i | 0 | nt | nt
Nc1ccc[n+](Cc2ccccn2)c1 | -4 | 61* | 0 | 6 | 1 | -2
CCOC(=O)N1CCC(N2CCCC(C(=O)c3ccc4cc(OC)ccc4c3)C2)CC1 (stereo not drawn) | -178 | 107* | 0 | 3 | 116* | 91*
COc1ccc2[nH]c(C(=O)NCCN3CCOCC3)cc2c1 | -27 | 77* | i | 2 | 43* | 35*
Cc1ccc(-n2nc3ccc(N)cc3n2)cc1C | -105 | 27* | i | 12 | 15 | 10 | GDH-TPI dose=1.5*
COc1cccc(-c2cnc3cccnn23)c1 | -62 | 53* | 0 | -3 | 97* | 69*
Cc1ccc(-n2cnnn2)c(S(=O)(=O)N2CCOCC2)c1 | 7 | -1 | i | 8 | nt | nt
S=c1[nH]nc(-c2ccncc2)n1/N=C/C=C/c1ccco1 | 8 | -2 | nt | 25 | nt | nt
Cc1ccc2nc(-c3ccc4c(c3)OCCO4)cn2c1 | -46 | 62* | i | 13 | 195* | 141*
CCCCNc1c(-c2ccc(OC)c(SC(C)CC)c2)nc2cc(C)ccn12 (stereo not drawn) | 7 | 31* | i | 4 | 93* | 91*
C[C@@H]1C(c2ccccc2)CC(=O)C(=O)C[C@@H]1C(=O)N1CCCC1 (stereo partly drawn) | -7 | nt | nt | nt | nt | nt
